An excerpt weighted towards active compounds, which were near 19% of everything screened.
TDP1 cell noCPT = qHTS for Inhibitors of human tyrosyl-DNA phosphodiesterase 1 (TDP1): qHTS in cells in absence of CPT; actives 15% (n = 420,000); DT40 Tdp1-/- hTDP1 cells, no CPT, ATP luminescence, 48 h; Potency, µM (series often up to 46.2 µM), usual class: inhibitors; note: nearly all actives have a fitted effect of over 55% in size
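Compound effects on proliferation are scored in DT40 Tdp1-/-;hTDP1 cells in the absence of CPT. ATP levels (CellTiter-Glo luminescence) are recorded after a ≥48 hr, 37 °C incubation.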
DT40 TDP1 CPT = DT40-hTDP1 cell growth loss with CPT. chicken DT40 Tdp1-/-;hTDP1 cells + 20 nM CPT, ATP luminescence, 48 h. Potency, µM (top dose mostly 46.2 µM), actives largely listed as inhibitors. actives 12% (n = 420,000). AID 686979; note: nearly all actives have a fitted effect of over 55% in size
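Cell growth measured by CellTiter-Glo luminescence after a minimum 48 h, 37 C compound exposure with 20 nM CPT in Tdp1-knockout DT40 cells stably expressing hTDP1, seeded 400/well; qHTS titration format.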
IL1B secr inh = blocks inflammasome-driven IL-1 beta release. THP-1 LPS/ATP IL-1B secretion, AlphaLISA, 16 h; hits give low values. activity change, % at 57.5 µM. actives 4.7% (n = 360,000). AID 743279; in the data active = activity change below about -50%; inconclusive = mostly about -30% to -49%
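Secreted IL-1B measured by AlphaLISA bead assay after 16 h compound exposure of THP-1 cells; compounds (final up to 57.5 uM) added 1 h before LPS (250 ng/mL) and ATP (1.25 mM) stimulation; lower signal means less secretion.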
HT1080 IDH1KD tx = kills HT-1080 cells with IDH1 knockdown. HT-1080 IDH1 knockdown viability, ATP luminescence, 48 h. Potency, µM (doses to about 46.1 µM), hits mostly cytotoxic. actives 2% (n = 360,000). AID 686971
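Using the IDH1-knockdown HT-1080 line run in the same batch and compound series as the NT line, viability after 48 h at 37 °C was determined by CellTiter-Glo luminescence and expressed as % activity.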
HT1080-NT tox = kills 2HG-producing HT-1080-NT fibrosarcoma cells; actives 1.6% (n = 360,000); Potency, µM (series often up to 46.1 µM), usual class: cytotoxic; AID 686970; HT-1080-NT fibrosarcoma viability, CellTiter-Glo ATP luminescence, 48 h;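 note: NT is the 2HG producing partner of a matched IDH1 knockdown line; nearly all actives have a fitted effect of over 55% in size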
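Compounds were tested in concentration-response format on HT-1080-NT cells for 48 hours at 37 degrees C. Cell viability came from CellTiter-Glo luminescence; curves were classified by r2, response magnitude and activity.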
Large screens that a line does not name were inactive. Unless noted, calls come from the whole dose curve; as a rule, active = well fitted curve in the direction sought with a large enough effect; inconclusive = small, poorly fitted or top-dose-only effect, or another doubt; inactive = no such curve, though single readings can be large; an effect the other way counts as inactive or inconclusive.

COc1ccc(C(=O)Cn2nnc(-c3ccccc3NC(=O)c3ccco3)n2)cc1	TDP1 cell noCPT 8.2µM, DT40 TDP1 CPT inconclusive
COc1ccccc1OCC1CNC(=O)O1 (stereo unspecified)	none (no result: IL1B secr inh, HT1080 IDH1KD tx, HT1080-NT tox)
C=CCC[C@H](CCCCC)OC(=O)/C=C/[C@H](O)[C@@H](O)C[C@H](O)CC=C	TDP1 cell noCPT 26µM, DT40 TDP1 CPT inconclusive
CCOc1cccc(/C=N/NC(=S)Nc2ccccc2[N+](=O)[O-])c1O	TDP1 cell noCPT 8.2µM, DT40 TDP1 CPT 9.2µM, HT1080 IDH1KD tx 16.4µM, HT1080-NT tox inconclusive
CC(=O)C1=C(O)C(=O)N(c2cccc(Br)c2)C1c1ccc(Br)cc1 (stereo unspecified)	HT1080-NT tox inconclusive
CC1=NNC(=O)C1C(c1ccccc1)C(C#N)C#N (stereo unspecified)	IL1B secr inh inconclusive
CC[C@@H]1C(=O)[C@H](Cc2ccccc2)[C@H]2CCCC(=O)N3CC[C@@H]1[C@@H]23	TDP1 cell noCPT inconclusive
N#C/C(=C/c1ccc(Sc2nc3ccccc3[nH]2)o1)c1cccc(F)c1	TDP1 cell noCPT inconclusive, DT40 TDP1 CPT 21µM, IL1B secr inh -94, HT1080 IDH1KD tx inconclusive, HT1080-NT tox inconclusive
Cc1ccc2nc(-c3ccc(NC(=S)NCC(C)(C)CN(C)C)cc3)sc2c1	TDP1 cell noCPT 6.5µM, DT40 TDP1 CPT 6.5µM
CC(C)Cn1c(=O)c2ccccc2n2c(CCC(=O)N3CCN(c4ccccc4)CC3)nnc12	TDP1 cell noCPT 16.4µM, DT40 TDP1 CPT inconclusive (no result: IL1B secr inh, HT1080 IDH1KD tx, HT1080-NT tox)
COc1ccc(F)cc1S(=O)(=O)NC1CCCC1	DT40 TDP1 CPT inconclusive, HT1080-NT tox inconclusive
O=C(O)CCC(=O)N1CCN(c2nc(-c3ccccc3)c3ccccc3n2)CC1	none
CC1CCN(c2nc(-c3ccncc3)nc3ccccc23)CC1	TDP1 cell noCPT inconclusive, DT40 TDP1 CPT inconclusive, HT1080 IDH1KD tx inconclusive, HT1080-NT tox inconclusive
CCOC(=O)c1ccc(NC(=O)Cn2cccc2)cc1	TDP1 cell noCPT 16.4µM, DT40 TDP1 CPT 14.6µM
COc1ccc(C(=O)NN(C)c2nc(C(F)(F)F)nc3ccccc23)cc1	TDP1 cell noCPT 0.21µM, DT40 TDP1 CPT 0.18µM, HT1080 IDH1KD tx 0.0065µM, HT1080-NT tox inconclusive
COc1ccc(Br)cc1CNC(=O)C1CCCN(S(=O)(=O)N2CC(C)CC(C)C2)C1 (stereo unspecified)	TDP1 cell noCPT inconclusive, DT40 TDP1 CPT inconclusive
Cc1ccc2nc(NC(=O)C(NS(=O)(=O)c3cccc4nsnc34)C(C)C)sc2c1 (stereo unspecified)	TDP1 cell noCPT inconclusive, DT40 TDP1 CPT 29µM
CCCCn1c(=O)[nH]c(=O)c2c1nc(-c1ccc(OCCC)c(OCC)c1)n2CCOC	TDP1 cell noCPT inconclusive
CCOc1ccc(Cl)cc1/C=C1/C(=O)ON=C1C	TDP1 cell noCPT inconclusive, DT40 TDP1 CPT inconclusive
Cc1ccc(-c2nnc(Cc3ccc(Cl)cc3)o2)cc1	TDP1 cell noCPT inconclusive
Cc1cccc2sc(NC(=O)CCNS(=O)(=O)c3cccc4nonc34)nc12	TDP1 cell noCPT 18.4µM, DT40 TDP1 CPT inconclusive, IL1B secr inh inconclusive
CCNc1nc(N2CCCN(C)CC2)nc2cc(OC)c(OC)cc12	TDP1 cell noCPT 11µM, DT40 TDP1 CPT 11µM (no result: IL1B secr inh)
O=C(Nc1ccc2c(c1)OCCO2)c1cc2sccc2n1Cc1ccccc1	TDP1 cell noCPT inconclusive, DT40 TDP1 CPT 18µM, IL1B secr inh inconclusive
C[C@H](CO)N1C[C@H](C)[C@@H](CN(C)C(=O)Nc2ccccc2)Oc2c(NC(=O)Nc3ccc(C(F)(F)F)cc3)cccc2C1=O	TDP1 cell noCPT inconclusive, DT40 TDP1 CPT 13µM, HT1080 IDH1KD tx inconclusive, HT1080-NT tox inconclusive
Oc1c(N=NC(=S)Nc2ccccc2F)c2ccccc2n1Cc1ccccc1F	TDP1 cell noCPT 7.31µM, DT40 TDP1 CPT 16.4µM
Cc1ccc(Sc2cc(C)nc(-c3ccccn3)n2)cc1	TDP1 cell noCPT 10µM, DT40 TDP1 CPT 6.5µM, HT1080 IDH1KD tx inconclusive
CC(=O)N1CCN2C(=O)C1CCCC(=O)c1cc(C)ccc12 (stereo unspecified)	none
CC(C)(C)NC(=O)CN(CCN1CCOCC1)C(=O)CNS(=O)(=O)c1ccccc1	none
COc1ccccc1CCn1cnc(Cc2ccccc2)c1C(C)C	TDP1 cell noCPT 7.31µM, DT40 TDP1 CPT 7.31µM, IL1B secr inh -51.8, HT1080 IDH1KD tx inconclusive, HT1080-NT tox inconclusive
COc1cccc(COC(=O)c2cc(S(=O)(=O)N3CCOCC3)ccc2Cl)c1OC	TDP1 cell noCPT inconclusive, DT40 TDP1 CPT inconclusive
CCN(C(=O)CSc1nnc(SC)s1)c1c(N)n(Cc2ccccc2)c(=O)[nH]c1=O	none
CN(C)CCNC(=O)/C=C/c1cn(-c2ccccc2)nc1-c1cc2ccccc2oc1=O	none
O=C(NCc1cccnc1)C1CCN(Cc2cc3ccccc3n2Cc2ccccc2)CC1	TDP1 cell noCPT 13µM, DT40 TDP1 CPT inconclusive (no result: IL1B secr inh, HT1080 IDH1KD tx, HT1080-NT tox)
O=C(NCC1CCCO1)c1ccccc1-c1nc(-c2ccc(Cl)cc2)no1 (stereo unspecified)	TDP1 cell noCPT 18.4µM, DT40 TDP1 CPT 18.4µM
CCN1C[C@@H]2[C@@H]3C(=O)N(C)C(=O)[C@@H]3[C@](C)(C(=O)OC)N2C1=NC	none
O=C(c1c(F)cccc1F)N1CCN(CCOc2ccccc2)CC1	TDP1 cell noCPT inconclusive
CSc1ccccc1C(=O)NCCOc1ccccc1C	TDP1 cell noCPT inconclusive, DT40 TDP1 CPT inconclusive
COc1ccc(NC(=O)c2cn(CC(C)C)c(=O)c3cc(OC)c(OC)cc23)cc1Cl	TDP1 cell noCPT 21µM, DT40 TDP1 CPT 21µM (no result: IL1B secr inh, HT1080 IDH1KD tx, HT1080-NT tox)
CCCCCNC(=O)C(c1ccc(-c2ccccc2)cc1)n1c(=O)c(-c2cc3ccccc3[nH]2)nc2ccccc21 (stereo unspecified)	none
O=C1CNC(=O)/C1=C/c1ccc(Br)cc1	none
CCOC(=O)c1cc2oc(C(c3nnnn3C3CCCCC3)N3CCOCC3)cc2[nH]1 (stereo unspecified)	TDP1 cell noCPT inconclusive, DT40 TDP1 CPT inconclusive, HT1080 IDH1KD tx inconclusive, HT1080-NT tox inconclusive
C/C(=N/NC(=O)CNC(=O)COc1cccc(C)c1)c1ccc(Cl)cc1	none
Cc1ccc(OCC(=O)N/N=C\c2ccncc2)c(C)c1	TDP1 cell noCPT inconclusive
CCN1CCN(c2nc3ccccc3nc2C(C#N)C(=O)OCc2ccccc2)CC1 (stereo unspecified)	TDP1 cell noCPT inconclusive, DT40 TDP1 CPT 23µM
COc1ccc(Nc2oc(-c3ccc(Cl)cc3)nc2C#N)cc1	TDP1 cell noCPT 2.91µM, DT40 TDP1 CPT 6.51µM, HT1080 IDH1KD tx inconclusive, HT1080-NT tox inconclusive
Cc1ccccc1-c1noc(-c2ccccc2C(=O)NCc2ccco2)n1	TDP1 cell noCPT 18.4µM, DT40 TDP1 CPT inconclusive, IL1B secr inh inconclusive
CCn1c(SCC(=O)c2[nH]c(C)c(C(C)=O)c2C)nnc1-c1cccs1	TDP1 cell noCPT 18µM, DT40 TDP1 CPT inconclusive
